Laboratory results: PubChem BioAssay AID602449 (Sanford-Burnham Center for Chemical Genomics, 2012)
About 5,000 (1.4%) of roughly 360,000 compounds were called active.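 The calls were made as follows: active = inhibition of 50% or more, scaled per plate between neutral and stimulator controls; inactive = the rest.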 What follows is part of a selection rich in actives, with near analogues and random picks from the rest.

assay: blockers of Ca2+-induced mitochondrial swelling – biochemical, isolated mouse mitochondria, absorbance, primary screen (AID 602449); settings: 30 min, at 10 µM, hits give high values;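 also: 0% = DMSO wells given calcium and 100% = 1 mM EGTA wells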

SMILES | inhibition
CCC1CCCCN1C(=S)Nc1ccc(SC(F)F)cc1 (stereo unspecified) | 34% (inactive)
CCN1C[C@@H]2[C@@H]3C(=O)N(C)C(=O)[C@@H]3[C@](C)(C1=O)N2C(=O)c1ccccc1 | -0.4% (inactive)
COc1ccc(CCNS(=O)(=O)c2cn(C)nc2C)cc1 | -0.3% (inactive)
CSc1ccc(/C=C2\NC(=O)NC2=O)cc1 | 0.6% (inactive)
Cc1nc(CNS(=O)(=O)c2ccc(Oc3ccccc3)cc2)cs1 | 88.7% (active)
CC(=O)N1CCC(C(=O)Nc2nc(-c3ccccc3)ns2)CC1 | -2% (inactive)
CCOc1ccc(OCC)c(NC(=O)CN(C)S(=O)(=O)c2cccc3nsnc23)c1 | -0.3% (inactive)
COc1ccc(NC(=O)CSc2ccc(-c3ccco3)nn2)c(OC)c1 | 0.7% (inactive)
Cn1nccc1C(=O)NC1CCCc2c1cnn2-c1ccc(F)cc1F (stereo unspecified) | 89.9% (active)
COC(=O)C1=CN(c2c(C)cc(C)cc2C)C(N)=C(C#N)C1c1cccc(F)c1 (stereo unspecified) | 1.1% (inactive)
Clc1ccc(-c2cc(-c3ccccn3)on2)c(Cl)c1 | 2.1% (inactive)
Nc1nc(SCC(=O)Nc2ccc(Cl)cc2C(F)(F)F)n[nH]1 | 0.2% (inactive)
COc1cc(NS(=O)(=O)c2ccc(NC(=S)NC(=O)c3ccccc3)cc2)nc(OC)n1 | -1.6% (inactive)
S=C(Nc1cccc(Cl)c1)Nc1ccc2c(c1)OCCO2 | 53.6% (active)
O=C(Nc1nnc(C2COc3ccccc3O2)o1)c1ccc(F)cc1 (stereo unspecified) | -3% (inactive)
OC[C@@H]1CN(Cc2ccc(-c3ccccc3)cc2)C[C@H](n2cnc3c(NC4CCCC4)ncnc32)O1 | 17.2% (inactive)
CC(=O)c1cccc(NC(=O)[C@@H](NC(N)=O)C(C)C)c1 | 0.5% (inactive)
CCc1nccn1S(=O)(=O)c1cccc([N+](=O)[O-])c1 | 0.1% (inactive)
COc1ccc(/C=C2/SC(=O)N(CCCCCC(=O)Nc3ccccc3C(=O)O)C2=S)cc1 | 60% (active)
CC1=C/C(=N\OS(=O)(=O)c2ccccc2)C=CC1=O | 103% (active)
C/C(CC(=O)Nc1cccc(C(F)(F)F)c1)=N\NC(=O)C(=O)NCC(C)C | -0.9% (inactive)
Cc1ccc2c(c1)C(c1ccccc1)N(C(=O)c1ccc(S(=O)(=O)N3CCOCC3)cc1)CC(=O)N2 (stereo unspecified) | -0.3% (inactive)
CCC(C(=O)NCc1ccccc1)n1c(Cc2cc(F)cc(F)c2)nc2ccccc21 (stereo unspecified) | 2.2% (inactive)
CCc1nc2c(OCc3ccc(C(F)(F)F)cc3)cccn2c1N(C)C(=O)CC(C)C | 0.1% (inactive)
c1ccc(C(=NNc2nc3ccccc3s2)c2ccccn2)cc1 | 0.3% (inactive)
COc1ccc(S(=O)(=O)NNC(=O)Nc2ccc(C)cc2)c(OC)c1 | -0.8% (inactive)
